Reference: PubChem BioAssay AID1445 (SRMLSC, 2008)
Screen size: about 220,000 compounds; about 910 (0.41%) were called active. The sample holds actives, similar compounds and a random draw of the others, so the mix is not that of the screen. Entries with a potency or affinity are not part of this list. Unmarked numbers belong to inactive results.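 How the source made its calls: active means primary inhibition above the hit cutoff, then over 50% inhibition at one or more dose response concentrations (cut at about 23% in these data, passing the limit was not always enough); inconclusive means conflicting primary data, or primary hits not chosen for dose response; inactive means low primary inhibition, or under 50% at every dose.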

What follows are compounds tested against Aminopeptidase N (Plasmodium falciparum (isolate 3D7)) (UniProt O96935) (assay: malaria alanyl aminopeptidase activity blockers – biochemical, fluorogenic H-Leu-NHMec substrate, 1536-well (AID 1445;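 further: plate controls were DMSO full reaction for no effect and no enzyme background for full effect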)). Details: recombinant M1AAP, H-Leu-NHMec fluorogenic kinetic assay; at 30 µM, stronger effect = higher value unless noted.
Chain of Aminopeptidase N (Plasmodium falciparum (isolate 3D7)) (O96935 whole entry, looked up): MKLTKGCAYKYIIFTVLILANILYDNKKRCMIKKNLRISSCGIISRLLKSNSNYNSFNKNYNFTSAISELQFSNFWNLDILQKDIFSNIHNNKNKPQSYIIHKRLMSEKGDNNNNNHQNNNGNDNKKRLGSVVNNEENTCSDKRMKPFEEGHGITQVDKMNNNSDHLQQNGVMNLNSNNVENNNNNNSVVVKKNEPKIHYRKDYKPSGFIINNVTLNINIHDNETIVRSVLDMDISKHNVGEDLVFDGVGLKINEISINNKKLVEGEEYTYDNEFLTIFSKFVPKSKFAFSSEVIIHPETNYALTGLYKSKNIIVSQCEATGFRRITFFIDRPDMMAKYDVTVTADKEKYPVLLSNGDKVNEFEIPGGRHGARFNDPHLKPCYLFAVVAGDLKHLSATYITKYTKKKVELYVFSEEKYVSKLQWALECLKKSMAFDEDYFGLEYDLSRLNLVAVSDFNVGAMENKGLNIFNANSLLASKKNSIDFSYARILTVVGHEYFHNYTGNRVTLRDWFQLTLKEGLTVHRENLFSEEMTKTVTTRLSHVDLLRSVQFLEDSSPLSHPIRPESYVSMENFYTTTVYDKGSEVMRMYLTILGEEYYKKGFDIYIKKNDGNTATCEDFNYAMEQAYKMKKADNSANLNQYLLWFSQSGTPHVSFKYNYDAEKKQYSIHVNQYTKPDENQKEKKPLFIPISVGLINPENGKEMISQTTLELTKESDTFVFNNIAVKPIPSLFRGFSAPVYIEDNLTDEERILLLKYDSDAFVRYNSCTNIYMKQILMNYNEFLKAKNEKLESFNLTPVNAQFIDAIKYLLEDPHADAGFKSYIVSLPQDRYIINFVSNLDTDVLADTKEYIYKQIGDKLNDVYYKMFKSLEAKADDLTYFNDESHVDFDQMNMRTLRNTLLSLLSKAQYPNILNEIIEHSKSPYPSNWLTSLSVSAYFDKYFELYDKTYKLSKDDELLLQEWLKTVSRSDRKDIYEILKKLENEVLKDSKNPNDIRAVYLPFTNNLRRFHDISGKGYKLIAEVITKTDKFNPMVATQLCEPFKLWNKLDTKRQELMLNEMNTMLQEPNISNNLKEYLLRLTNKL

Q: How did the inhibition turn out when `O=C(CO/N=C/c1c(Cl)cccc1Cl)NNC(=O)c1cccc(Cl)c1` was run?
A: Its inhibition is 0.37%.

Q: How did the inhibition turn out when `CCOC(=O)CNNC(=O)Nc1ccc(Cl)c(Cl)c1` was run?
A: Its inhibition is -5.41%.

Q: For `CC(=O)NC(C)CCc1ccccc1` (stereo not given), which inhibition is on record?
A: The inhibition was -2.08%.

Q: `O=C(Nc1cccc(-c2nc3ccccc3o2)c1)c1cccnc1` was tested. Which inhibition did it give?
A: The inhibition was 8.84%.

Q: For `CCOP(=O)(OCC)c1nc(Cc2ccccc2)oc1NCc1ccccc1`, which inhibition is on record?
A: Its inhibition is 1.14%.

Q: For `Cn1c(-c2ccc[nH]c2=O)nc2cc(Cl)ccc21`, which inhibition is on record?
A: Its inhibition is 3.43%.

Q: `CN1c2ccsc2C(O)=C(C(=S)Nc2ccccc2)S1(=O)=O` was tested. Which inhibition did it give?
A: Its inhibition is 7.91%.

Q: How did the inhibition turn out when `O=C(O)c1ccc(-c2nc3ccccc3s2)o1` was run?
A: The inhibition was -2.11%.

Q: How did the inhibition turn out when `Cc1cc(=O)n(-c2ccc(Cl)cc2)c(=O)[nH]1` was run?
A: The inhibition was -2%.

Q: How did the inhibition turn out when `CC(=O)Oc1c(-c2ccco2)oc2ccccc2c1=O` was run?
A: Its inhibition is 30.4%.

Q: With `CCC(CC)C(=O)OCC(=O)Nc1ccc(S(=O)(=O)N2CCOCC2)cc1OC` as the compound, how does the inhibition read?
A: The inhibition was -0.13%.

Q: With `CCOCc1nnc(NC(=O)c2ccc(NC(C)=O)cc2)s1` as the compound, how does the inhibition read?
A: The inhibition was 1.45%.

Q: How did the inhibition turn out when `COc1ccc(C(=O)/C(C#N)=N/Nc2cccc([N+](=O)[O-])c2)cc1` was run?
A: The inhibition was 12.4%.

Q: Which inhibition does the source give for `COc1ccc(NC(C)=O)cc1S(=O)(=O)N1CCN(C/C=C/c2ccccc2)CC1` here?
A: Its inhibition is 2.09%.

Q: Which inhibition does the source give for `O=c1nc(N2CCCC2)nc(Nc2ccccc2)[nH]1` here?
A: The inhibition was 9.86%.

Q: How did the inhibition turn out when `O=C(COC(=O)CCOc1ccccc1)NCc1ccco1` was run?
A: The inhibition was 12.3%.

Q: How did the inhibition turn out when `CCCOc1ccc(Cc2nc(N)nc(N)n2)cc1` was run?
A: The inhibition was -6.23%.

Q: Which inhibition does the source give for `S=c1nc(-c2csc3c2CCCC3)[nH][nH]1` here?
A: Its inhibition is -7.04%.

Q: Which inhibition does the source give for `COc1cccc(OC)c1OCCCOc1ccc(C)cc1Br` here?
A: Its inhibition is 3.98%.

Q: Which inhibition does the source give for `Clc1ccc(N2N=C(c3cccs3)CC2c2ccco2)cc1` (stereo not given) here?
A: Its inhibition is 4.39%.

Q: How did the inhibition turn out when `N#Cc1cc2c(nc1SCc1ccccc1)CCC2` was run?
A: Its inhibition is -3.56%.

Q: For `C/C(=N\O)c1cc(Cl)cc(Cl)c1O`, which inhibition is on record?
A: Its inhibition is 10.5%.

Q: `Cc1ccc2nc(-c3ccc(N)cc3)sc2c1` was tested. Which inhibition did it give?
A: Its inhibition is 3.99%.

Q: `Cc1cc(=O)[nH]c(-c2ccccc2O)n1` was tested. Which inhibition did it give?
A: The inhibition was 10.9%.

Q: For `O=C(O)CCCC(=O)Nc1ccc(Sc2ccc([N+](=O)[O-])cc2)cc1`, which inhibition is on record?
A: The inhibition was 2.99%.

Q: `CCc1nn(C(C)C(=O)N2CCc3ccccc3C2)c(=O)c2cc3occc3n12` (stereo not given) was tested. Which inhibition did it give?
A: The inhibition was 2.28%.

Q: For `Cc1cc(C)c2c(-n3cccc3)c(C(=O)O)sc2n1`, which inhibition is on record?
A: Its inhibition is 12.2%.

Q: With `CC(C)Oc1ccc(C(CC(=O)O)NC(=O)C2CCCCC2)cc1` (stereo not given) as the compound, how does the inhibition read?
A: The inhibition was -1.13%.

Q: How did the inhibition turn out when `CC(=O)N1CCN(Cc2nc3cc(NC(=O)c4cccc(Br)c4)ccc3n2C)CC1` was run?
A: Its inhibition is 4.84%.

Q: How did the inhibition turn out when `CCN(CC)c1ccc(NC(=O)c2cccnc2)c(C)c1` was run?
A: Its inhibition is 3.17%.

Q: Which inhibition does the source give for `CC1(C)CC(CCC(=O)NC(=S)Nc2ccccc2Cl)C(=O)O1` (stereo not given) here?
A: Its inhibition is 8.14%.

Q: For `O=[n+]1c2c(n([O-])c3ccccc31)CCC2`, which inhibition is on record?
A: The inhibition was 26.1% (active).

Q: Which inhibition does the source give for `O=c1cc(-c2ccccc2)c2cc(Cl)c(O)c(CN3CCOCC3)c2o1` here?
A: The inhibition was 5.98%.

Q: `COC(=O)c1cc(C(=O)NCCN2C(=O)S/C(=C\c3cccs3)C2=O)cc([N+](=O)[O-])c1` was tested. Which inhibition did it give?
A: The inhibition was 9.47%.

Q: For `CCCCc1nc(NCCNC(=O)c2ccccc2)c(C#N)c2c1CSC(C)(C)C2`, which inhibition is on record?
A: The inhibition was 24.4% (active).

Q: `Cc1cccc(C)c1NC(=O)CSc1nnc(-c2ccco2)c(-c2ccco2)n1` was tested. Which inhibition did it give?
A: Its inhibition is 17.6%.

Q: For `CC(O)CNCCCOc1ccc(Cl)cc1C(C)(C)C` (stereo not given), which inhibition is on record?
A: The inhibition was 2.63%.

Q: For `Cc1cc(C)c2[nH]c(=O)c(C(c3nnnn3C(C)(C)C)N(Cc3ccco3)CC3CCCO3)cc2c1` (stereo not given), which inhibition is on record?
A: The inhibition was 11.4%.

Q: Which inhibition does the source give for `O=C(NCCOc1ccccc1F)c1cc(F)c(F)cc1Cl` here?
A: The inhibition was 3.2%.

Q: Which inhibition does the source give for `CC1CCCC(C)N1NC(=S)Nc1ccc(OC(F)F)cc1` (stereo not given) here?
A: Its inhibition is 3.89%.

Q: How did the inhibition turn out when `O=C(N/N=C/c1ccc(Cl)s1)c1ccccc1[N+](=O)[O-]` was run?
A: Its inhibition is 9.55%.

Q: How did the inhibition turn out when `O=C(CCC1N=C2c3ccccc3N=C(SCc3ccc(Cl)cc3)N2C1=O)NCc1ccco1` (stereo not given) was run?
A: Its inhibition is 11.4%.

Q: How did the inhibition turn out when `C/C(=N\NC(=S)NC1CCCCC1)c1ccc(O)cc1` was run?
A: The inhibition was -1.69%.

Q: With `O=C1NC(=O)/C(=C/c2ccccc2OCc2ccccc2)S1` as the compound, how does the inhibition read?
A: The inhibition was 19.3%.

Q: With `CCCOc1ccc(CSc2n[nH]c(C)n2)cc1` as the compound, how does the inhibition read?
A: Its inhibition is 8.48%.

Q: Which inhibition does the source give for `CCc1nnc(NS(=O)(=O)c2ccc(NC(=S)NC(=O)/C=C/c3ccc(OC)cc3)cc2)s1` here?
A: Its inhibition is 2.25%.

Q: `Cc1ccc(N2CC(C(=O)NCCCn3ccnc3)CC2=O)cc1` (stereo not given) was tested. Which inhibition did it give?
A: The inhibition was -4.35%.

Q: For `OCCNCCOc1ccccc1F`, which inhibition is on record?
A: The inhibition was 7.92%.

Q: With `O=C(Cn1nnc(-c2ccccc2)n1)N/N=C/c1cccc([N+](=O)[O-])c1O` as the compound, how does the inhibition read?
A: Its inhibition is 7.92%.

Q: With `O=c1c2ccccc2nc(SCc2cn3ccsc3n2)n1-c1ccccc1` as the compound, how does the inhibition read?
A: Its inhibition is 14.2%.

Q: With `O=C(NN1C(=O)/C(=C/c2cccs2)SC1=S)c1ccccc1` as the compound, how does the inhibition read?
A: The inhibition was 7.49%.

Q: How did the inhibition turn out when `Cc1cc(C)nc(NC(=O)/C=C/c2ccc3c(c2)OCO3)c1` was run?
A: Its inhibition is 4.5%.

Q: For `Cc1nc2ccc(Cl)cc2c(-c2ccccc2)c1CC(=O)O`, which inhibition is on record?
A: Its inhibition is 14.4%.

Q: Which inhibition does the source give for `Cc1noc(NC(=O)c2ccccc2C(F)(F)F)c1C#N` here?
A: The inhibition was -0.81%.

Q: How did the inhibition turn out when `NS(=O)(=O)c1ccc(NC(=O)COC(=O)CCNC(=O)NC23CC4CC(CC(C4)C2)C3)cc1` was run?
A: The inhibition was 2.67%.

Q: How did the inhibition turn out when `Cc1cccc2c1Sc1ccccc1CC2=O` was run?
A: The inhibition was 7.62%.

Q: `CCCCn1c(NC(=O)c2ccccc2)c(C#N)c2nc3ccccc3nc21` was tested. Which inhibition did it give?
A: The inhibition was 2.47%.

Q: `Cc1cc(C)n(-c2nc3c(c(=O)[nH]c(=O)n3C)n2Cc2cccc(Br)c2)n1` was tested. Which inhibition did it give?
A: The inhibition was 6.71%.

Q: How did the inhibition turn out when `COC(=O)c1ccc(/C=C2\N=C(SC)SC2=O)cc1` was run?
A: The inhibition was 6.81%.

Q: With `O=C(O)c1cccc(N2C(=O)c3ccc4c5c(ccc(c35)C2=O)C(=O)N(c2cccc(C(=O)O)c2)C4=O)c1` as the compound, how does the inhibition read?
A: The inhibition was 11.6%.
